Source: PubChem BioAssay
Active and inactive are the calls of the source.

test: E. coli growth modulation, two-sided OD650, primary screen, E. coli filamentation project, strain DRC41, 24 h (AID 1093); settings: OD650, 24 h, higher = more signal, called active from +8 up or from −8 down;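 further: MC1000 strain lacking acrAB efflux and sulA so SOS filamentation is blocked; test concentration not given here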

In the case of `COc1ccc([Si](C)(C)[C@@H]2[C@@H](CC(=O)N3Cc4ccccc4C[C@H]3CO)O[C@]3(C(=O)N(Cc4cccc(N5CCC5=O)c4)c4ccccc43)[C@H]2C)cc1`, the z-score was -0.509 (inactive).
With `O=C1C[C@@](C(=O)NCc2ccccc2)(c2ccc([N+](=O)[O-])cc2)[C@@H](c2ccc(CO)cc2)N1CC12CC3CC(CC(C3)C1)C2` the z-score was 0.657 (inactive).
In the case of `CC=CC(O)C1C=CC2C(=O)N(C)C(=O)C2N1N(c1ccccc1)c1ccccc1` (centres undefined), the z-score was -0.357 (inactive).
In the case of `C=C(CCCC)C(=O)CC[C@H](OC(=O)c1cccnc1)c1ccc(OCCO)cc1`, the z-score was 0.02 (inactive).
In the case of `CCOC(=O)C1=CCC(c2ccc(F)cc2)N(S(=O)(=O)c2ccc(C)cc2)C1` (centres undefined), the z-score was -0.704 (inactive).
In the case of `O=C1OCCC=C[C@H]2OC34C=CCN(Cn5nnc6ccccc65)C(=O)[C@H]3N(CCO)C(=O)[C@@H]4C12` (some centres undefined), the z-score was 2.26 (inactive).
With `CC(c1ccccc1)C(O)C1C=CC2C(=O)N(c3ccccc3)C(=O)C2N1Nc1ccccc1` (centres undefined) the z-score was -0.702 (inactive).
With `NCCCCCNC(=O)[C@H]1C[C@H]2C(=O)N3CCC[C@H]3C(=O)N2[C@H]1c1ccc(O)cc1` the z-score was -0.346 (inactive).

test: small-molecule microarray binders of probe aLefty2, primary screen, biochemical, biotinylated probe, 635/667 nm fluorescence (AID 1094); settings: higher = more signal;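 further: score merges spot fluorescence near 667 nm with spot signal-to-noise ratio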

Point of comparison: `COCCCNC(=O)[C@@H]1c2ccccc2C(=O)N(Cc2ccccc2OC)[C@H]1c1ccc(CO)cc1`, composite z-score -0.157. Against it:
- COC(=O)c1c(CC[C@@H](CO)NC(=O)NCCc2c[nH]c3ccccc23)oc(C(=O)Cc2ccccc2)c1C(=O)OC — higher, -0.117
- CC(C)[Si](C#CCCCC#N)(Oc1ccccc1Br)C(C)C — lower, -0.203
- COc1cc(CO)cc(I)c1O[C@H]1C=C(C(=O)NCCO)C[C@@H](N(C(=O)c2cc3ccccc3oc2=O)C2CCCCCC2)[C@@H]1O — lower, -0.198
- C=CCC(OC(C)=O)[C@@H]1[C@@H](N(Cc2ccc(-c3cccc(C(F)(F)F)c3)o2)C(=O)c2cccc3ccccc23)c2cc(OCCCO)ccc2N1C(=O)Cc1ccc2ccccc2c1 (some centres undefined) — higher, -0.106
- CC(c1ccccc1)C(O)C1C=CC2C(=O)N(C)C(=O)C2N1NC(=O)OC(C)(C)C (centres undefined) — higher, 0.12
- COc1ccc(CCNC(=O)[C@@]2(C)c3ccccc3C(=O)N(c3ccc(C)cn3)[C@H]2c2ccc(CO)cc2)cc1 — higher, 0.0851
- C#CCNCc1ccccc1 — lower, -0.161
- CC[C@@H]1C=C(C(=O)O)[C@H](c2ccc(C)cc2)N1S(=O)(=O)c1ccc(C)cc1 — higher, -0.0654
- C=CCOC(=O)[C@H]1[C@@H]2C(=O)O[C@@H](c3ccccc3)[C@@H](c3ccccc3)N2[C@@H](c2ccc(OCCOC(=O)[C@@H]3C[C@@H]4C(=O)N5CCC[C@H]5C(=O)N4[C@@H]3c3cccc(OCCO)c3)cc2)[C@]12C(=O)Nc1ccc(I)cc12 — higher, -0.117
- CC(=O)NCCCC[C@@H]1NC(=O)[C@H]2C[C@@H](C(=O)O)[C@@H](c3ccc(O)cc3)N2C1=O — higher, 0.14
- CCCC=C(CCC)[C@@H](NS(=O)(=O)c1ccc(Cl)cc1)c1ccc(C(=O)OC)cc1 — higher, 0.0007
- [N-]=[N+]=NCc1ccccc1[C@@H]1OC(c2ccc(OCCCO)cc2)=N[C@]1(CCS(=O)(=O)c1ccccc1)C(=O)N1CCCCC1 — higher, 0.0563
- C=CCC(OC(C)=O)[C@@H]1[C@@H](N(Cc2ccc(-c3ccccc3)cc2)C(=O)Cc2ccc(F)cc2)c2cc(OCCCO)ccc2N1C(=O)c1ccc2ccccc2c1 (some centres undefined) — higher, 0.0002
- CCCCCCCCCCC(O)C1C=CC2C(=O)NC(=O)C2N1Nc1ccc(Cl)cc1Cl (centres undefined) — higher, -0.0769
- COc1ccc([Si](C)(C)[C@@H]2[C@@H](CCn3cc(CCO)nn3)O[C@]3(C(=O)N(Cc4cccc(N5C(=O)c6cccc7cccc5c67)c4)c4ccccc43)[C@H]2C)cc1 — higher, -0.0956
- COCCCNC(=O)[C@@]1(CCS(=O)(=O)c2ccccc2)N=C(c2ccc(OCCCO)cc2)O[C@H]1c1ccccc1N=[N+]=[N-] — higher, 0.155
- O[C@@H](Cc1ccccc1)[C@@H](/C=C/C1CC1)NCc1cccc(Cl)c1 — higher, 0.0558
- CCC(CC)C(O)C1C=CC2C(=O)N(c3ccccc3)C(=O)C2N1Nc1ccccc1 (centres undefined) — higher, 0.503
- COC(=O)[C@@]1(Cc2ccccc2)[C@H]2c3cc(C(=O)N4CCCC4)n(Cc4ccc(O)c(OC)c4)c3C[C@H]2CN1C(=O)c1ccccc1 — higher, 0.641
- COCCCNC(=O)[C@@]1(Cc2ccccc2CN=[N+]=[N-])N=C(c2ccc(OCCCO)cc2)O[C@H]1c1ccccc1CN=[N+]=[N-] — higher, 0.239
- COc1ccc(-c2cc3c(c(Cc4ccccc4)n2)[Si](C(C)C)(C(C)C)OC3)cn1 — higher, -0.115
- CC(C)(C)OC(=O)CC[C@]1(C(=O)NCCN2CCOCC2)COC(c2ccc(OCCCO)cc2)=N1 — higher, -0.0984
- CC(C)[Si](C#CCCCC#N)(O[C@H](c1ccccc1)c1cn(Cc2cccc(Cl)c2)nn1)C(C)C — higher, 0.0322
- COc1ccc(C(=O)Nc2ccc(CN3C(=O)[C@]4(O[C@H](CC(=O)N5CCC[C@H]5CO)[C@@H]([Si](C)(C)c5ccc(OC)cc5)[C@@H]4C)c4ccccc43)cc2)cc1 — higher, -0.124
- CC(C)(C)OC(=O)CC[C@@]1(C(=O)N2CCCCC2)N=C(c2ccc(OCCCO)cc2)O[C@@H]1c1ccccc1 — higher, 0.0215
- O=C1NC(=O)C2C1C=CC(C(O)C1CC=CCC1)N2Nc1ccccn1 (centres undefined) — higher, 0.113
- [N-]=[N+]=Nc1ccccc1C[C@]1(C(=O)N2CCCCC2)COC(c2ccc(OCCCO)cc2)=N1 — higher, -0.0631
- COc1ccc([Si](C)(C)[C@@H]2[C@@H](CC(=O)N3Cc4ccccc4C[C@H]3CO)O[C@]3(C(=O)N(Cc4cccc(N5CCC5=O)c4)c4ccccc43)[C@H]2C)cc1 — higher, -0.0963
- O=C1C[C@@](C(=O)NCc2ccccc2)(c2ccc([N+](=O)[O-])cc2)[C@@H](c2ccc(CO)cc2)N1CC12CC3CC(CC(C3)C1)C2 — higher, -0.0965
- CC=CC(O)C1C=CC2C(=O)N(C)C(=O)C2N1N(c1ccccc1)c1ccccc1 (centres undefined) — higher, 0.0973
- C=C(CCCC)C(=O)CC[C@H](OC(=O)c1cccnc1)c1ccc(OCCO)cc1 — higher, -0.0547
- CCOC(=O)C1=CCC(c2ccc(F)cc2)N(S(=O)(=O)c2ccc(C)cc2)C1 (centres undefined) — higher, -0.0396
- O=C1OCCC=C[C@H]2OC34C=CCN(Cn5nnc6ccccc65)C(=O)[C@H]3N(CCO)C(=O)[C@@H]4C12 (some centres undefined) — higher, -0.135
- CC(c1ccccc1)C(O)C1C=CC2C(=O)N(c3ccccc3)C(=O)C2N1Nc1ccccc1 (centres undefined) — higher, 0.0008
- NCCCCCNC(=O)[C@H]1C[C@H]2C(=O)N3CCC[C@H]3C(=O)N2[C@H]1c1ccc(O)cc1 — higher, 0.821
